Rows were chosen to be rich in hits. Some 1.4% of all compounds tested hit in one or more screens of this group.
TrxR1 substrate: rat thioredoxin reductase 1 substrate activity; AID 588456; Potency, µM (highest dose often 114 µM); purified TrxR1 substrate turnover, NADPH consumption readout; 390,000 tested, 0.01% active; also: nearly all actives have a fitted effect of over 50% in size
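Rat TrxR1, dispensed at 90 nM, was prereduced with 400 uM NADPH (final) for 5 min at ~22 deg C, then incubated with compound 15 min before 400 uM selenite. A first-read NADPH fluorescence drop versus no-compound background flagged substrates.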
TrxR1 inh: rat TrxR1 inhibition; O89049; recombinant rTrxR1, NADPH fluorescence consumption, selenite substrate; Potency, µM (doses to about 114 µM), hits mostly inhibitors; AID 588453; 390,000 tested, 1% active; also: nearly all actives have a fitted effect of over 65% in size
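Rat TrxR1 (90 nM in the dispensed reagent) was pre-reduced with 400 uM NADPH for 5 min at room temperature, then incubated with compound for 15 min. After 400 uM selenite was added, NADPH fluorescence (Ex 340/Em 450 nm) was followed for 8 min.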
LDHA block: inhibitors of human lactate dehydrogenase A | purified LDHA, NADH/diaphorase-resazurin fluorescence; hits give low values | activity change, % (values are at about 110 or 230 µM) | 480,000 tested, 0.15% active | AID 1347041; in the data active = activity change below about -30%; inconclusive = mostly about -25% to -30%
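Remaining NADH was detected by diaphorase (0.133 mg/mL) converting 37 µM resazurin to fluorescent resorufin, read at 0 and 20 minutes. The preceding 5-minute room-temperature reaction used 2 nM LDHA, 0.2 mM sodium pyruvate and 0.06 mM NADH at pH 7.4.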
IDH1 R132H inh: human IDH1 R132H inhibition; IDH1-R132H enzyme, NADPH consumption, diaphorase/resazurin fluorescence; Potency, µM (titrated, usually from 76.6 µM), most hits filed as inhibitors; 390,000 tested, 0.093% active; also: nearly all actives have a fitted effect of over 65% in size
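IDH1-R132H (0.5 ug/mL) preincubated 30 min with compound, then NADPH (0.016 mM) and alpha-KG (2 mM) added; 80 min at RT, pH 7.5. Remaining NADPH coupled via diaphorase/resazurin to fluorescence (540/590 nm); concentration-response curves normalized to no-enzyme control.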
PKM2 activator: increases activity of human pyruvate kinase M2; P14618; purified PKM2, Kinase-Glo ATP luminescence, activation; response scale: 0% is enzyme alone, no compound; Potency, µM (series often up to 57.5 µM), hits mostly activators; 260,000 tested, 0.34% active; AID 1631; also: nearly all actives have a fitted effect of over 55% in size
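Kinase-Glo luminescence reports ATP generated from ADP (0.1 mM) and PEP (0.5 mM) by purified hPK-M2 after 1 h at room temperature, pH 7.2 imidazole buffer; intermediate enzyme activity allows detecting inhibitors and activators.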
GLS inh: inhibitors of human glutaminase (GLS); O94925; GLS enzymatic activity, qHTS titration; Potency, µM (series often up to 45.5 µM), hits mostly inhibitors; 410,000 tested, 0.21% active; AID 624170
Target sequence (O94925 whole entry, looked up): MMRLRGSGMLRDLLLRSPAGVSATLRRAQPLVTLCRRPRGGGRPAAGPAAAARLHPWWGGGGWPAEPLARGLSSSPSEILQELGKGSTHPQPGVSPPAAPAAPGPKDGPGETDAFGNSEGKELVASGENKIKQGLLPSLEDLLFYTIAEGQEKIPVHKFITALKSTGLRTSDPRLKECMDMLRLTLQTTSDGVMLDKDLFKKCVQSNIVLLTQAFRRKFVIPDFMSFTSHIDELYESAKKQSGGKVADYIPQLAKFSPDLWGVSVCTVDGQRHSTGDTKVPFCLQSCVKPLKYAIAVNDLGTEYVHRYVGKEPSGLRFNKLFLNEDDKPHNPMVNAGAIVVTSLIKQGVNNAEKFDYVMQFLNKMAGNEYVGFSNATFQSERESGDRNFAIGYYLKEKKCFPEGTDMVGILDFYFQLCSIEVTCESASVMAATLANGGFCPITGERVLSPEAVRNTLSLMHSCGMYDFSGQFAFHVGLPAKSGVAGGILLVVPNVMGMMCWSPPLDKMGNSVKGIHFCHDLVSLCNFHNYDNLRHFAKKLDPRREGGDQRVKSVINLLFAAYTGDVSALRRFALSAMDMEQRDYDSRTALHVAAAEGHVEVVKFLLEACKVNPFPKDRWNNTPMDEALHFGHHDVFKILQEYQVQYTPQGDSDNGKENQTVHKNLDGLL
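Read-out is an Amplex red fluorescence increase coupled through glutamate oxidase and HRP, measured before and after 30 min room-temperature incubation. hKGA is in 45 mM KH2PO4 (pH 8.2) with 0.02% Tween-20; glutamine added as 1mM solution.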
A number is an active result; - = inactive; ? = inconclusive; . = not tested or not shown; ! = a repeat was not active; [ ] = dose if it differs, or a comment. Unless noted, calls follow the shape of the dose curve; as a rule, active = well fitted curve in the direction sought with a large enough effect; inconclusive = small, poorly fitted or top-dose-only effect, or another doubt; inactive = no such curve, though single readings can be large; an effect the other way counts as inactive or inconclusive.

SMILES	TrxR1 substrate	TrxR1 inh	LDHA block	IDH1 R132H inh	PKM2 activator	GLS inh
O=C(c1ccc(Cl)cc1)C(CN1CCCC1)c1ccccc1 (stereo not given)	-	35.5µM	-	-	-	-
Cc1cc(CNC(=O)c2ccncc2)c2ccccc2n1	.	.	-	.	.	.
O=C(CSc1nc2ccccc2c(=O)[nH]1)Nc1ccc([N+](=O)[O-])cc1	-	-	-	-	.	-
CCS(=O)(=O)c1oc(-c2ccc(F)cc2)nc1S(=O)(=O)c1ccccc1	-	0.5µM	-	.	.	-
CC(C)Sc1nc(N2CCOCC2)c2c(c1C#N)CCCC2	.	.	-	.	.	.
COc1cccc(OC)c1C(=O)Oc1ccc2c(c1)O/C(=C\c1ccc(C(C)C)cc1)C2=O	.	.	-	.	.	.
CN(C1CCS(=O)(=O)C1)S(=O)(=O)c1ccccc1 (stereo not given)	-	-	-	-	-	15.8µM
Cc1ccc(-c2nc3ncccn3c2Nc2ccc3c(c2)OCCO3)o1	-	39.8µM	-	-	-	-
CCN(CC)/[N+]([O-])=N/Oc1ccc([N+](=O)[O-])cc1[N+](=O)[O-]	-	14.1µM	-	.	.	.
Fc1cccc(F)c1-c1csc(NCc2ccco2)n1	.	.	-	.	.	.
CC(=O)c1ccc2noc(-c3ccc(C)cc3)c2c1	-	7.1µM	-	-	-	-
COc1ccc(C2Nc3ccccc3C(=O)N2Cc2ccco2)cc1COc1c(C)cccc1C (stereo not given)	-	20µM	-	.	.	.
O=C(N/N=C/c1ccc(O)cc1O)c1ccncc1	-	-	-	-	.	12.6µM
OCCN1CCN(C(=S)Nc2cccc(C(F)(F)F)c2)CC1	-	-	-33!	-	-	-
COC(=O)CSc1nc2nc(-c3cccs3)cc(C(F)(F)F)c2c(=O)[nH]1	-	-	-	-	.	-
O=C(CCC(=O)N/N=C/c1ccccc1[N+](=O)[O-])N/N=C/c1ccccc1[N+](=O)[O-]	.	.	-	.	.	.
N#CCCCN1C(=O)C(=C(C#N)C#N)c2ccccc21	-	13µM	-	?	-	-
Oc1ccccc1/C=N/Nc1nn[nH]n1	-	?	-	-	-	-
O=c1ccc2ccc(O)cc2o1	-	79µM	-	-	.	-
Cc1ccc(OCc2ccccc2C(=O)O)cc1	.	.	-	.	.	.
COc1ccc(NC(=S)Nc2cccc([N+](=O)[O-])c2)cc1	-	18µM	-	-	-	-
O=c1c2cc(F)ccc2sn1-c1ccccc1	-	-	-	-	.	7.1µM
COc1cc(/C=N\NC(=O)CNC(=O)C(c2ccccc2)c2ccccc2)ccc1O	-	-	-	-	-	11µM
Cc1ccccc1NC(=O)C(=Cc1ccc(C(=O)O)cc1)C(=O)Nc1ccccc1C	-	-	-	-	-	-
COc1ccc(NC(=O)c2nc3ccccc3nc2N2CCOCC2)c(OC)c1	.	.	-	.	.	.
SMILES	TrxR1 substrate	TrxR1 inh	LDHA block	IDH1 R132H inh	PKM2 activator	GLS inh
CCC(C)Cn1cnc2c(Sc3c([N+](=O)[O-])ncn3C)nc(N)nc21 (stereo not given)	-	2.8µM	-	-	.	-
COC(=O)c1ccc(NC(=O)Cn2ncn3nc(-c4cc(C)ccc4C)cc3c2=O)cc1	.	.	-	.	.	.
O=c1cc(CSc2nnc(COc3ccccc3Cl)o2)nc2sccn12	-	-	-	-	25.1µM	-
CS(=O)(=O)c1nc(-c2ccccc2)cc(C(F)(F)F)n1	-	17.8µM	-	-	-	-
O=C(Nc1ccccc1Cl)c1nc2ccccc2nc1N1CCCCC1	.	.	-	.	.	.
Cc1csc(SCC(=O)c2ccc(S(=O)(=O)N3CCOCC3)cc2)n1	-	?	-	-	28µM	-
CCCC(=O)N(C)CCOc1ccccc1	.	.	-	.	.	.
Cc1ccc(C(=O)NCc2ccco2)cc1Br	-	18µM	-	-	-	-
COc1c(O)c(O)c2oc(-c3ccccc3)cc(=O)c2c1OC	-	-	-	-	-	-
O=C(Nc1nc(-c2ccc3ccccc3c2)cs1)C1CCN(S(=O)(=O)c2cccs2)CC1	-	-	-30	-	-	-
Clc1cccc(NN=C2c3ccccc3-c3ccccc32)c1	.	.	-	.	.	.
O=C(CCCc1c[nH]c2ccccc12)N1CCN(S(=O)(=O)c2cccs2)CC1	-	-	-	-	1.6µM	-
CC(=O)Nc1ccc(NC(=O)COC(=O)/C(=C/c2ccccc2)n2nnnc2C)cc1	-	70.8µM	-	-	-	-
COc1ccc(-c2cc(C(=O)N/N=C/c3cc(OC)c(OC)cc3OC)c3ccccc3n2)cc1	-	-	-	-	.	-
O=C(NCCO)c1ccc2nc(-c3ccco3)c(-c3ccco3)nc2c1	-	8.9µM	-	-	-	-
CCCCCC(=O)N(O)C1CC(=O)N(c2ccccc2)C1=O (stereo not given)	-	3.5µM	-	-	-	-
Cc1ccn2c(Nc3ccc4c(c3)OCO4)c(-c3ccccn3)nc2c1	-	-	-	-	-	11.2µM
COc1ccc(CN(C(=O)c2ccco2)c2ccc(Br)cc2)cc1OC	-	-	-	-	-	-
CC(=O)OCC1OC(Oc2ccc(C(=O)Cc3ccc4c(c3)OCCO4)c(O)c2)C(OC(C)=O)C(OC(C)=O)C1OC(C)=O (stereo not given)	.	.	-	.	.	.
COc1cc(/C=C(\CCC(=O)O)c2nc3ccccc3s2)ccc1OCC(=O)Nc1c(Cl)cccc1Cl	-	-	-	-	.	10µM
O=C1C=CC(=O)N1c1ccc2c(c1)C(NC(=O)C(F)(F)F)c1ccccc1-2 (stereo not given)	-	1.78µM	-	-	.	-
COC(=O)CCC(=O)N1CCc2cc(S(=O)(=O)N3CCc4ccccc43)ccc21	-	-	-	-	12.6µM	-
O=S(=O)(NCC1CCN(S(=O)(=O)c2ccccc2)CC1)c1ccccc1	-	-	-	-	2.8µM	-
CC1(C)S[C@@H]2[C@H](NC(=O)C(C(=O)Oc3ccc4c(c3)CCC4)c3ccccc3)C(=O)N2[C@H]1C(=O)O (stereo not given in full)	.	.	.	.	.	7.94µM
CCc1cccc(NS(=O)(=O)c2ccc3c(c2)NC(=O)CC(=O)N3)c1	-	-	-	-	-	-
SMILES	TrxR1 substrate	TrxR1 inh	LDHA block	IDH1 R132H inh	PKM2 activator	GLS inh
O=C(O)c1cc(-c2cccs2)nc2ccc(Cl)cc12	.	.	-	.	.	.
Clc1ccc(-c2csc(NC3CC3)n2)cc1Cl	.	.	-	.	.	.
CC1CCN(C(=O)COC(=O)/C=C/c2ccc(Br)o2)CC1	-	25.1µM	-	-	.	-
Cc1[nH]c2ccccc2c1C(c1ccc(Br)o1)c1c(C)[nH]c2ccccc12	.	.	-	.	.	.
Cc1cc(C(=O)CSc2nc3ccc(Cl)cc3[nH]2)c(C)n1C	-	-	-	-	16µM	-
CC(=O)c1c(Cl)nc2ccccc2c1-c1ccccc1	.	.	-	.	.	.
